# In the library only some 1.6% were active in any assay of this set; here they are far more common.
# ATG4B inh: inhibitors of human ATG4B cysteine protease; Q9Y4P1; ATG4B cleavage of LC3-PLA2, NBD-HPC fluorescence, 1 h; inhibition, % at 8.33 µM; actives 0.51% (n = 340,000); AID 504462; in the data active means inhibition above about 40%
# GRK2 inh: blocks RNA aptamer binding to human GRK2; P25098; bead flow cytometry, FAM-aptamer displacement from GRK2; inhibition of aptamer binding, % at 10 µM; actives 0.59% (n = 330,000); AID 488847;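 active means inhibition of aptamer binding above 40%, roughly 3 SD of noise, on plates passing a quality check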;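 further: median bead fluorescence of bound FAM aptamer so fluorescent compounds give negative values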
# Target sequence (P25098 whole entry, looked up): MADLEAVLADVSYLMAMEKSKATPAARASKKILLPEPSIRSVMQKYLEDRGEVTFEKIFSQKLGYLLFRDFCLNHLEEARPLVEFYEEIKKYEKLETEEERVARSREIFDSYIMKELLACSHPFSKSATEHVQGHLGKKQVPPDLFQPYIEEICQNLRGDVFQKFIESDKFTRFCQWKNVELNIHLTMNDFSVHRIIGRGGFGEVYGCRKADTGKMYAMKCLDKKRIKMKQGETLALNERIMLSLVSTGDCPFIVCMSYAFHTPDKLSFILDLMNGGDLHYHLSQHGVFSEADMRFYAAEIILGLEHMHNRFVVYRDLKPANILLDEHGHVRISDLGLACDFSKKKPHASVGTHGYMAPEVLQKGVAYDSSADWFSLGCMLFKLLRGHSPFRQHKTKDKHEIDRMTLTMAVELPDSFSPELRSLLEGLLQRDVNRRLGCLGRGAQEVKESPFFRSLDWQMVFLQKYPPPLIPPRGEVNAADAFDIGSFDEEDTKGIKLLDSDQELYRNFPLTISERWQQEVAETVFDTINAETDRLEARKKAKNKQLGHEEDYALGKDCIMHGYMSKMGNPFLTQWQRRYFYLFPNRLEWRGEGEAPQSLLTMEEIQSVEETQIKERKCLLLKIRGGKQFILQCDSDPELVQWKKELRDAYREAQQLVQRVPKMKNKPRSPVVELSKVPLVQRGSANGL
# Yeast superoxide: lowers age-related superoxide in aged yeast cells. superoxide response (% of plate mean), % at 10 µM. S. cerevisiae aged cells, superoxide DHE fluorescence; stronger effect = lower value. actives 0.18% (n = 330,000);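 active means superoxide response under a set limit, about three screen SD below normal, cut at about 65% in these data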;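 further: yeast aged for seven days with compound at 30 °C before DHE staining; 100% = average MFI of all compound-treated wells on the plate with controls excluded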
# Efflux pump mplx: inhibitors of Candida antifungal efflux pumps expressed in yeast; S. cerevisiae Candida pump triplex, Nile Red efflux; inhibition, % at 10 µM; actives 0.44% (n = 330,000);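 active means plate passing quality check with inhibition over a set limit, or well fluorescence over plate mean plus 4 SD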;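 further: Nile Red retained in pooled yeast measured as flow cytometry median fluorescence; 0% = buffer negative control and 100% = Enniatin B positive control; higher means more Nile Red kept so more efflux inhibition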
# * hit, by the source's call; . = no result shown; ! = a repeat was not active.
SMILES,ATG4B inh,GRK2 inh,Yeast superoxide,Efflux pump mplx
CC(=O)NN1C(=O)/C(=C\c2ccc(O)cc2)SC1=S,9,79*,96,0
CCOC(=O)c1cn(-c2nc(-c3ccc(Cl)c(Cl)c3)cs2)c2c(F)c(N3CCOCC3)c(F)cc2c1=O,2,0,86,1.6*
Cc1ccc(-n2nc3c(N4CCC(C(=O)NCc5ccccc5C)CC4)nnc(C)c3c2C)cc1,54*,0,97,0
COc1ccccc1C(=O)NC(CCSC)C(=O)NNC(=O)c1ccccc1O (configuration not stated),6,3,64*,0
O=C(COc1ccc(Cl)cc1Cl)OCn1nnc2ccccc2c1=O,-5,0,97,0
COc1ccc(C(=O)CSc2nnc(CN3CCCC3)n2-c2ccc(F)cc2)c(OC)c1,-15,0,98,0
Cc1cccc(S(=O)(=O)Nc2nc3ccccc3nc2OC(C)C)c1,4,58*,98,2
FC(F)(F)c1cnc(Oc2ccccc2-c2nnco2)c(Cl)c1,-13,58*,105,0
O=C(Nc1ccc(Br)cc1)N1CCCC(O)C1 (configuration not stated),0,56*,112,0
C=CCn1c(SCC(=O)Nc2cc(OC)c(NC(=O)c3ccco3)cc2OC)nnc1-c1ccncc1,-18,2,92,0
CN(C)CCNC(=O)c1cc2sc3ccccc3c2s1,-1,0,116,0
Cc1ccc(-n2nc3c(N4CCC(C(=O)N5CCCCCC5)CC4)nnc(C)c3c2C)cc1,71*,0,108,0
COC/C=C/C1=CC2=CC(=O)C(C)(O)C(=O)C2=CO1 (configuration not stated),.,87*,96,0
O=C(O)c1ccc(N/N=C/C=C/c2ccc([N+](=O)[O-])o2)cc1,1,91*,130,0
Cc1c(C)c(C)c(C(=O)c2ccc(NC(=O)c3ccccc3C(=O)O)cc2)c(C)c1C,94*,0,105,0
O=C1C(NS(=O)(=O)c2cccs2)=C(N2CCN(c3cccc(C(F)(F)F)c3)CC2)C(=O)c2ccccc21,64*,3,133,0
C=C(C)C(=O)Nc1cccc(C2=NOC3(C2)C[C@H](C(N)=O)N(C(=O)c2ccccc2C(=O)c2ccccc2)C3)c1 (some centres not stated),11,91*,98,0
COc1ccc(NC(=O)N2c3ccc(OC)cc3C(C)=CC2(C)C)cc1,-10,5,85,0
O=C(CCCn1c(=S)[nH]c2cc3c(cc2c1=O)OCO3)N1CCN(c2ccccc2)CC1,38,1,113,0
CC(=O)N1c2ccc(S(=O)(=O)N3CCC(C(=O)Nc4cccc(Cl)c4)CC3)cc2CC1C (configuration not stated),-2,85*,126,0
CCCCCCSc1cc(-c2nc3cnccn3c2NCc2ccccc2)ccc1OC,3,0,124,0.8*
O=C(O)c1cccc(Nc2c([N+](=O)[O-])c(=O)oc3ccccc23)c1,-3,0,64*,0
Cc1ccc(-n2cccc2/C=C2/C(=N)N3C(=NC2=O)SN=C3S(C)(=O)=O)cc1,10,4,126,0
O=Cc1c(NCc2ccccc2)c2ccccc2[nH]c1=O,2,4,84,0
CCOC(=O)c1ccc(S(=O)(=O)NNC(=O)COc2ccc(C)cc2)cc1,2,92*,104,0
SMILES,ATG4B inh,GRK2 inh,Yeast superoxide,Efflux pump mplx
COc1ccc(-c2csc(/C(C#N)=C\c3ccc(OC)c([N+](=O)[O-])c3)n2)cc1,30,90*,92,0
Cn1nc(C(=O)Nc2ccc3c(c2)OCCO3)cc1C(=O)O,-9,0,94,0
CCN(c1ccccc1)S(=O)(=O)c1ccc(C(=O)Nc2nnc(COC)o2)cc1,-6,3,93,0
COc1ccc2c(C)cc(SCC(=O)Nc3nsc(-c4ccc(C)cc4)n3)nc2c1,-4,45*,90,0
CCOC(=O)/C(C#N)=N/Nc1ccc(S(=O)(=O)N2CCc3ccccc32)cc1,-8,82*,95,0
O=C(Nc1ccccc1)c1ccc(=O)n(Cc2ccc(F)c(F)c2)c1,-7,0,106,0
CCN(CC)c1ccc(/C=N/NC(=O)c2cccc(S(=O)(=O)Nc3ccccc3OC)c2)c(O)c1,-6,70*,107,0
CC(C)c1cccc(C(C)C)c1NC(=O)CCN1C(=O)NC2(CCCC2)C1=O,1,2,126,0
CN(C)S(=O)(=O)c1cccc(-n2sc3ccccc3c2=O)c1,-7,4,110,136*
O=C(Nc1ccccc1C(=O)O)c1cccc(NC(=O)c2ccc(Br)o2)c1,11,19,115,0
O=Cc1ccc(Sc2nnc(-c3ccccc3)o2)c([N+](=O)[O-])c1,49*,5,100,0
Cc1cc(=O)n2[nH]c(-c3ccccc3)cc2n1,-8,0,94,0
Cc1ccc2c(c1C)NC(C(=O)O)C1CC=CC21 (configuration not stated),14,47*,96,0
Cc1ccc(C)c(OCc2cc(C(=O)N3CCOCC3)no2)c1,3,0,99,0
Cc1ccc(Cn2c(CCCO)nc3ccccc32)cc1,-7,2,103,0
CCC(=O)N1COC[C@@H]1Cc1ccccc1,1,2,108,0
C=CCOC(=O)c1c(C)nc2cc3c(cc2c1C)OCO3,2,1,99,0
CC(CCC(C)C(C)(C)C)[C@@H]1CC[C@H]2C3C[C@H](OS(O)(=S)=S)[C@H]4C[C@H](OS(O)(=S)=S)[C@@H](OS(O)(=S)=S)C[C@]4(C)[C@H]3CC[C@]12C (some centres not stated) (tested in a mixture with another compound),84*,3,114,2.1*
CCS(=O)(=O)C1=NN2C(=N)/C(=C\c3ccc(OS(=O)(=O)c4ccccc4)c(OC)c3)C(=O)N=C2S1,.,41*,115,0
Cc1c(N=Cc2cc(Br)cc(Br)c2O)cccc1C(=O)O,46*,10,81,0
O=C(CN1C(=O)NC2(CCOc3ccccc32)C1=O)c1ccc[nH]1 (configuration not stated),0,5,85,0
CC(C)CCCN1C(N(C)C)=NC[C@@H]1C,0,2,102,0

# Compound activity: PubChem, several laboratories
